Data: the supplement of paper PMC6555819

What was measured:
Assay in all cases: PBM binding z-score (relative to random genomic background probes); higher = stronger binding; sequences stand for … in GC…GCGATTGACAGCGTAGAATGAAGG
[1] = test system: RARb homodimer (NR concentration 270 nM)
Outline: (§1)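 Ligand-free nuclear receptor dimers were applied to custom Agilent 4×180K protein-binding microarrays whose double-stranded probes carried direct-repeat seeds, single-nucleotide variants, half-site ablations and random human genomic background sequences in 34-nt variable regions. Incubation lasted 1 h. Binding z-scores were computed against the random background probes from regression-normalized fluorescence.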

[2] = test system: RARg:RXRa (NR concentration 270 nM, RXRa partner concentration 90 nM)
Outline: as §1

[3] = test system: RARg homodimer (NR concentration 270 nM)
Outline: as §1

[4] = test system: RXRa DBDmut IVT, anti-RXR (DBD mutation: RXRa K156A/R161A, NR concentration 90 nM)
Outline: as §1

[5] = test system: RXRa homodimer (NR concentration 180 nM)
Outline: as §1

[6] = test system: THRa:RXRa (NR concentration 90 nM, RXRa partner concentration 90 nM)
Outline: as §1

[7] = test system: THRa homodimer (NR concentration 90 nM)
Outline: as §1

[8] = test system: VDR homodimer (NR concentration 270 nM)
Outline: as §1

| Sequence | PBM binding z-score [1] | PBM binding z-score [2] | PBM binding z-score [3] | PBM binding z-score [4] | PBM binding z-score [5] | PBM binding z-score [6] | PBM binding z-score [7] | PBM binding z-score [8] |
| --- | --- | --- | --- | --- | --- | --- | --- | --- |
| TAGCCTTGGTCAGATCGGGCCAGTATACGCTATA | -0.204 | -0.284 | 0.118 | -1.12 | -0.507 | 1.29 | -0.783 | -0.709 |
| GTAACGAGGGCAAGTTGATAGCAGAGTTTGATGG | 1.71 | 1.66 | 1.86 | 2.07 | 0.851 | 1.36 | 0.0846 | 2.23 |
| TCTTGTACATCAGCAGGTTAAGAAAGCTGGCCAA | 0.266 | 0.217 | -0.00852 | 0.924 | 0.606 | 0.455 | -0.157 | 0.111 |
| AGTCAAAGTTCCCTAGGTAACGTAAGATTCAGCT | 0.045 | 0.0675 | 0.31 | 0.164 | -0.00363 | 0.427 | -0.151 | -0.324 |
| GGAACGTGGGCAAAGTTGATAGCATCTGTCGACG | -0.345 | -0.158 | -0.178 | -0.177 | -0.03 | -0.579 | -0.838 | -0.389 |
| TCATATAGGTACAGGTGAAAGTCGAACGATATGA | 0.469 | 0.866 | 0.834 | 0.797 | 1.07 | 0.566 | -0.52 | 0.343 |
| CCGAGTAGGTTATGGGGCATGCAGGCAACGGTGA | 1.15 | 0.72 | 0.548 | -0.675 | 0.867 | 0.102 | -0.321 | -0.0729 |
